Measured values: paper PMC5700166
Positions count from the first letter of the chain named.

Assays:
Experiment in all cases: protein-binding microarray (PBM); PBM: ~300 nM protein, 6 mM HEPES pH 7.8, 80 mM KCl, 0.5 mM EDTA, 0.5 mM EGTA, 6% glycerol, 35 ng/ul poly-dIdC, 1% milk, 1 h, room temperature; Ap Aiptasia and Nv Nematostella (sea anemones) / Co Capsaspora / Aq Amphimedon (sponge) / Dm Drosophila / Hu human; RHD is the Rel homology domain; high values mean tight binding
Details in all cases: dsDNA, one strand shown
GST-Ap-NF-kB RHD = target: T1, GST-Ap-NF-kB RHD (Exaiptasia pallida (Aiptasia), UniProt A0A913YAJ5 2-422)
T1 sequence: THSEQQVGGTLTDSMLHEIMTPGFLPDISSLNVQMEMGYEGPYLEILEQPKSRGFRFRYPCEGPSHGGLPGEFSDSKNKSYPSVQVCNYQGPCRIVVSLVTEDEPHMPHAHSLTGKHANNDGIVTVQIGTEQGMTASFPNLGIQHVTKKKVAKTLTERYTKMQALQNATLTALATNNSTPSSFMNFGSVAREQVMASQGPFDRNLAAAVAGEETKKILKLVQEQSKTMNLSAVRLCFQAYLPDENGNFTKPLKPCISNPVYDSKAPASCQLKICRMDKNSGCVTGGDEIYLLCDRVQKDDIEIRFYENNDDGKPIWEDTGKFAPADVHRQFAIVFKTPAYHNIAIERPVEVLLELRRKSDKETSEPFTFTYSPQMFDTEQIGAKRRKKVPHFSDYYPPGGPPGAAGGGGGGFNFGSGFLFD

[1] = target: T2, GST-Nv-NF-kB (Cys allele) (Nematostella vectensis, UniProt E5G601 2-411)
T2 sequence: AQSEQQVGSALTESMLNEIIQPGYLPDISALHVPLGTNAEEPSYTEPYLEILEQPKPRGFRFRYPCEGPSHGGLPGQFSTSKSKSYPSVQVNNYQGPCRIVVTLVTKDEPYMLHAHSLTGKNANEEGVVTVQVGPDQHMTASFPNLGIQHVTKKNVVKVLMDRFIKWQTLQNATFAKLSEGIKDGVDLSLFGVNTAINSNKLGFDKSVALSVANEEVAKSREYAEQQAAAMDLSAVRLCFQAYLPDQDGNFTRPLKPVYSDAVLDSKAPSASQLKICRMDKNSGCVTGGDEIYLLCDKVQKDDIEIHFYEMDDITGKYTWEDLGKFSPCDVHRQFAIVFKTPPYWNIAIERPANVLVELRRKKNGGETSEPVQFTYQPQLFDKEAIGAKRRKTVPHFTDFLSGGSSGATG

[2] = target: T3, GST-Nv-NF-kB (Ser allele) (Nematostella vectensis, UniProt A7UNT2 2-411)
T3 sequence: T2 sequence with Q21R, C66S, S207N, E215Q, V217A, E225K, A268E, D399E

GST-Co-NF-kB = target: T4, GST-Co-NF-kB (Capsaspora owczarzaki, UniProt F1ARL5 200-546)
T4 sequence: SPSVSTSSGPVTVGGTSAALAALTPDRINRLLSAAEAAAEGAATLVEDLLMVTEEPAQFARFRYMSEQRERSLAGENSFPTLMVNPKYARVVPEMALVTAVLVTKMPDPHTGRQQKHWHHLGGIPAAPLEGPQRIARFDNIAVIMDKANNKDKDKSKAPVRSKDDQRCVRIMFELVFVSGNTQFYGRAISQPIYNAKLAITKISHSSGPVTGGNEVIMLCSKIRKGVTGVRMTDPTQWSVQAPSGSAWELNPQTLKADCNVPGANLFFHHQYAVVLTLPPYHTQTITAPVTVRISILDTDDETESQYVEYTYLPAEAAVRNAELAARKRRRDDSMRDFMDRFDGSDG

GST-Dm-Relish = target: T5, GST-Dm-Relish (Drosophila melanogaster, UniProt Q94527 99-473)
T5 sequence: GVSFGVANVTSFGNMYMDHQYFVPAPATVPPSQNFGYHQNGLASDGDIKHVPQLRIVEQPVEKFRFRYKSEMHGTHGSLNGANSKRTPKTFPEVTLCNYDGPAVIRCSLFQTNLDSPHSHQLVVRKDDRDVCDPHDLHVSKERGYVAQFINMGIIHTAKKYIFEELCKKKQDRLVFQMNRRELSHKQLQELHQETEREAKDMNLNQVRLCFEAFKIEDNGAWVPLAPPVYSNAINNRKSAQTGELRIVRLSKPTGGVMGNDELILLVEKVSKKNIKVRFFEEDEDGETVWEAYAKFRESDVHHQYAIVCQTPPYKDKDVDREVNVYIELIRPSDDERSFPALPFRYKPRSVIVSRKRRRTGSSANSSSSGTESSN

GST-Aq-NF-kB = target: T6, GST-Aq-NF-kB (Amphimedon queenslandica, UniProt A9Y5G7 2-389)
T6 sequence: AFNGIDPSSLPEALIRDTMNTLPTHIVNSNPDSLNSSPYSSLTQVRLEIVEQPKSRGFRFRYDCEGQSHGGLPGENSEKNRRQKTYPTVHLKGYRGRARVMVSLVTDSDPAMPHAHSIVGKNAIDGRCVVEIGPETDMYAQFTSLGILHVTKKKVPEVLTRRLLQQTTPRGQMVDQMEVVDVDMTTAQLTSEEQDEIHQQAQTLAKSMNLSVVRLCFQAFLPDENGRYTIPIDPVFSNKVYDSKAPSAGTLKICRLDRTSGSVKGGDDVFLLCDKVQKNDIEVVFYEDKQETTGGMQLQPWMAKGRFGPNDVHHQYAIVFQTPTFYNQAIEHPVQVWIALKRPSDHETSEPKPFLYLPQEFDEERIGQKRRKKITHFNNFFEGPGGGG

| Sequence | binding signal (GST-Ap-NF-kB RHD) | binding signal [1] | binding signal [2] | binding signal (GST-Co-NF-kB) | binding signal (GST-Dm-Relish) | binding signal (GST-Aq-NF-kB) |
| --- | --- | --- | --- | --- | --- | --- |
| CCGATTAACATCAGGGGTGGGGATGATGTTAATCGGGTCTTGATTCGCTTGACGCTGCTG | 4.17 z-score | 3.38 z-score | 3.28 z-score | 5.49 z-score | 2.85 z-score | 3.59 z-score |
| CCGATTAACATCAGGGGAACTCATGATGTTAATCGGGTCTTGATTCGCTTGACGCTGCTG | 6.56 z-score | 6.78 z-score | 7.59 z-score | 5.3 z-score | 6.03 z-score | 4.88 z-score |
| CCGATTAACATCACGCCCCCCCCTGATGTTAATCGGGTCTTGATTCGCTTGACGCTGCTG | 5.3 z-score | 4.2 z-score | 4.8 z-score | 3.87 z-score | 4.72 z-score | 4.89 z-score |
| CCGATTAACATCAAATTTTTCCCTGATGTTAATCGGGTCTTGATTCGCTTGACGCTGCTG | 3.81 z-score | 6.06 z-score | 8.21 z-score | 6.81 z-score | 2.35 z-score | 4.92 z-score |
| CCGATTAACATCAGGGGAAAGCATGATGTTAATCGGGTCTTGATTCGCTTGACGCTGCTG | 5.49 z-score | 6.83 z-score | 8.3 z-score | 6.79 z-score | 2.4 z-score | 4.54 z-score |
| CCGATTAACATCACCTATTCCCCTGATGTTAATCGGGTCTTGATTCGCTTGACGCTGCTG | 5.73 z-score | 5.93 z-score | 7.28 z-score | 5.72 z-score | 2.23 z-score | 4.27 z-score |
| CCGATTAACATCAAGGGGGGGCATGATGTTAATCGGGTCTTGATTCGCTTGACGCTGCTG | 4.34 z-score | 4.38 z-score | 2.83 z-score | 4.6 z-score | 3.45 z-score | 4.09 z-score |
| CCGATTAACATCACACCCCCCCGTGATGTTAATCGGGTCTTGATTCGCTTGACGCTGCTG | 4.06 z-score | 3.09 z-score | 3.09 z-score | 4.58 z-score | 4.46 z-score | 3.38 z-score |
| CCGATTAACATCACGATTTTCCCTGATGTTAATCGGGTCTTGATTCGCTTGACGCTGCTG | 3.77 z-score | 5.64 z-score | 7.32 z-score | 4.9 z-score | 1.65 z-score | 4.47 z-score |
| CCGATTAACATCACCCATTCCCCTGATGTTAATCGGGTCTTGATTCGCTTGACGCTGCTG | 6.25 z-score | 5.53 z-score | 7.1 z-score | 5.33 z-score | 2.33 z-score | 4.22 z-score |
| CCGATTAACATCAGCCCCCCCCCTGATGTTAATCGGGTCTTGATTCGCTTGACGCTGCTG | 4.45 z-score | 5.13 z-score | 3.95 z-score | 5.44 z-score | 4.51 z-score | 5.11 z-score |
